Screening data: PubChem, The Scripps Research Institute Molecular Screening Center
An excerpt weighted towards active compounds, which were near 2.3% of everything screened.
PAD4 inh – PAD4 (human) enzyme inhibition. recombinant PAD4, RCA probe fluorescence polarization. hit rate 0.41% among 330,000. inhibition, % at 6.36 µM;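 active means percent inhibition above a cutoff equal to the mean of all tested compounds plus 3 SD, cut at about 15% in these data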
Fam108B inh – counter-screen for RBBP9 inhibitors: inhibitors of mouse Fam108B; hit rate 0.33% among 300,000; AID 1947; inhibition, % at 9.51 µM; recombinant Fam108B, FP-Rh probe fluorescence polarization;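 active means inhibition above the screen mean inhibition plus 3 SD, computed separately per campaign, cut at about 18% in these data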;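 further: inhibitors lower polarization as less probe binds the enzyme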
pPAFAH inh – inhibitors of human plasma PAF acetylhydrolase (pPAFAH) | recombinant pPAFAH, FP-rhodamine probe fluorescence polarization | inhibition, % at 3.39 µM | hit rate 1.5% among 330,000;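 active means inhibition above the mean inhibition across the screen plus 3 SD, cut at about 25% in these data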;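 further: inhibitors block binding of the rhodamine activity-based probe so polarization drops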
Target sequence (Q13093 whole entry, looked up): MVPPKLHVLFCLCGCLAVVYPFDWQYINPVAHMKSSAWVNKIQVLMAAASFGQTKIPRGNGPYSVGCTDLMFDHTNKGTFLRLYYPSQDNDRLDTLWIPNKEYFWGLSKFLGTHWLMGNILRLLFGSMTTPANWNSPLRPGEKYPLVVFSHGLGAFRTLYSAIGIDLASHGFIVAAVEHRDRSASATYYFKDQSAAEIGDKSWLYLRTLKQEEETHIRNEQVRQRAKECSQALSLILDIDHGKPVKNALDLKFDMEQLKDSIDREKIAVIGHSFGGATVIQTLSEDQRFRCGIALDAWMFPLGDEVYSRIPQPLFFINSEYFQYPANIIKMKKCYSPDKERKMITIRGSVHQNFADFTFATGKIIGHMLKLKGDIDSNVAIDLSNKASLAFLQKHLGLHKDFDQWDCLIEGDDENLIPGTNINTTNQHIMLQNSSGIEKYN
PME-1 primary – blocks human protein phosphatase methylesterase 1. hit rate 0.53% among 320,000. inhibition, % at 5.9 µM. Q9Y570. recombinant PME-1, FP-Rh probe fluorescence polarization;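 active means inhibition above the campaign mean of all compounds plus 3 SD, cut at about 26% in these data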;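 further: competitive labeling of PME-1 active site by serine hydrolase directed probe; inhibitors block probe labeling so polarization falls and inhibition rises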
GSTO1 inh – counter-screen for RBBP9 inhibitors: inhibitors of human GSTO1; inhibition, % at 5.96 µM; P78417; recombinant GSTO1, activity-based probe fluorescence polarization; AID 1974; hit rate 1.1% among 300,000;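 active means inhibition above the campaign mean inhibition plus 3 SD, cut at about 35% in these data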
A number is an active result; . = inactive; / = not tested or not shown.

SMILES	PAD4 inh	Fam108B inh	pPAFAH inh	PME-1 primary	GSTO1 inh
O=C(COC(=O)/C=C/c1ccc(Cl)cc1Cl)NCC1CCCO1 (centres undefined)	.	/	27	/	/
Cc1c(NC(=O)C(C)OC(=O)c2cccc([N+](=O)[O-])c2)c(=O)n(-c2ccccc2)n1C (centres undefined)	.	.	.	.	.
CCN(CC)c1ccc(C(=O)OCC(=O)NCC2CCCO2)cc1 (centres undefined)	.	.	32	.	.
NC(=S)Cc1nc(-c2ccc(Cl)cc2)cs1	.	.	25.1	.	.
COc1ccc(-n2c(SCC(=O)NCC3CCCO3)nc3ccccc32)cc1 (centres undefined)	.	.	25.9	.	.
Cc1ccc2c(-c3csc(N)n3)c[nH]c2c1	.	.	.	51	.
COc1ccc(NS(=O)(=O)c2cccc(C(=O)NNC(=O)c3ccc(NC(C)=O)cc3)c2)cc1	.	.	26	.	.
CCOc1ccc(OCCC(=O)OCC(=O)NC2CCCC2)cc1	.	/	30	.	/
COc1ccc(OC)c(NC(=O)Nc2nnc(N3CCCCC3C)s2)c1 (centres undefined)	.	.	.	.	.
Cc1ccc(N2C(=O)c3cccc4c(C(=O)O)ccc(c34)C2=O)cc1	.	.	.	.	.
CCCN(C(=O)C1CC(=O)N(c2ccccc2C(C)CC)C1)C1CCS(=O)(=O)C1 (centres undefined)	.	/	.	.	/
CS(=O)(=O)N(CC(=O)O)Cc1cccc(CN(CC(=O)O)S(C)(=O)=O)c1	.	.	.	.	.
O=C(Nc1ccc(Cl)c(Cl)c1)Nc1cc(S(=O)(=O)N2CCOCC2)ccc1N1CCCC1	.	.	.	.	.
COCc1nc(-c2ccc(-c3ccc(OC)cc3)nc2OC)no1	.	.	.	.	.
COc1ccc(Br)cc1C1Nc2cccc3cccc(c23)N1	.	.	.	.	.
CCOc1ccc(N2C(=O)CNC2=S)cc1	.	.	.	.	.
O=[N+]([O-])c1cc2cccnc2c2ncccc12	.	.	.	.	.
O=C(Nc1ccc(N2CCCC2)cc1)C(Cl)c1ccccc1 (centres undefined)	.	.	.	.	35
Cc1cccc(-n2ncc3c2CCCC3NC(=O)CCN2Cc3ccccc3C2=O)c1C (centres undefined)	.	.	.	.	.
CN1CCN(C(=O)CSc2nc(-c3cccs3)cc(-c3cccs3)c2C#N)CC1	.	.	28	.	.
COC(=O)[C@H](CC(C)C)NC(=O)Cn1cnc2c(NCc3ccccc3)ncnc21	.	/	.	/	/
Cc1ccc(S(=O)(=O)N2CCC(C(=O)OCC(=O)N3CC(C)CC(C)C3)CC2)cc1C (centres undefined)	.	.	.	.	.
Cc1ccc(CC2CC(=O)N(C(Cc3ccccc3)C(=O)O)C2=O)cc1 (centres undefined)	.	.	.	.	36
COc1ccc(C2CC(c3ccccc3F)=NN2c2ccc(S(N)(=O)=O)cc2)cc1 (centres undefined)	.	/	.	/	/
Cc1ccc(NC(=O)CSc2n[nH]c(-c3ccncc3)n2)cc1C	.	.	29	.	.
SMILES	PAD4 inh	Fam108B inh	pPAFAH inh	PME-1 primary	GSTO1 inh
O=C(CN1C(=O)NC2(CCCCC2)C1=O)Nc1ccc2[nH]c(=O)[nH]c2c1	.	/	.	.	/
O=C1c2ccccc2C(=O)c2c(Nc3ccc(CCO)cc3)ccc(O)c21	.	.	31	29	39
O=C(N/N=C/c1ccc[nH]1)c1cc2ccccc2cc1O	.	.	25	.	.
Cc1cccc(C)c1NC(=O)CN(C)C(=O)c1ccc(NS(=O)(=O)c2ccc3[nH]c(=O)[nH]c3c2)cc1	.	.	.	.	.
CCC(C)(C)C1CCc2c(sc(NC(=O)c3ccoc3C)c2C(N)=O)C1 (centres undefined)	.	.	.	.	.
O=[N+]([O-])c1cc(O)c2ncccc2c1	.	.	.	.	37
COc1ccc(NC(=S)NC2CCCCC2)cn1	.	.	.	.	.
Cn1c(=S)[nH]c(=O)c2ncc(=O)[nH]c21	.	.	.	.	.
Cc1ccc(-c2nc(NCc3ccc(F)cc3)n(S(C)(=O)=O)n2)cc1	.	.	.	.	.
Cc1nnc(-c2cccc(Br)c2)c2cn(-c3cccc(Br)c3)nc12	.	.	32	.	.
Cc1ccnc(SCC(=O)Nc2oc(-c3ccccc3)c(-c3ccccc3)c2C#N)n1	.	.	.	.	.
CC(C)=CCC/C(C)=C/CNC(=O)C[C@H]1C[C@H](C(=O)N2CCOCC2)[C@@]2(C)c3[nH]c4cc(CCC(=O)N(C)C)ccc4c3CCN2C1=O	.	/	30	/	/
N=c1c(S(=O)(=O)c2ccc(Br)cc2)cc2c(=O)n3ccccc3nc2n1Cc1ccco1	.	.	26.5	.	.
C/C(=C\C(=O)c1cccnc1)Nc1ccc(C(=O)O)cc1	.	.	.	.	.
CCN(CC)S(=O)(=O)c1ccc(Cl)c(NC(=O)COC(=O)C2CCCCC2)c1	.	/	.	.	/
CCOc1ccc(N=C2NC(=O)S/C2=C\c2ccc(Cl)cc2)cc1	.	.	.	.	.
O=C1CC(c2ccc(Cl)cc2)c2c(O)cc(O)cc2O1 (centres undefined)	.	.	.	.	37
CC(C)C(NC(=O)c1ccccc1NC(=O)C(C)(C)C)C(=O)N1CCOCC1 (centres undefined)	.	/	.	/	/
Cc1cccc(N(C)C(=O)COc2cc(=O)n(C)c3ccccc23)c1	.	.	34	.	.
Cc1[nH]n(-c2ccccc2)c(=O)c1C(C[N+](=O)[O-])c1ccc(Cl)cc1 (centres undefined)	.	.	.	.	61
CCOC(=O)C1CCN(C(=O)CNC(=O)Cn2c(C)cc3ccccc3c2=O)CC1	.	.	.	.	.
Cc1nnc(-c2cccc(Br)c2)c2cn(-c3ccccc3)nc12	.	.	25	.	.
Cc1c(Cl)cccc1Nc1nc(N)nc(CSc2nc3ccccc3s2)n1	.	.	.	33.2	.
O=C(O)C(c1ccccc1)N1C(=O)/C(=C\c2ccc(O)c(O)c2)SC1=S (centres undefined)	.	.	30	.	.
O=C(COC(=O)Cc1c(F)cccc1Cl)Nc1nnc(-c2ccccc2)o1	.	.	.	.	.
SMILES	PAD4 inh	Fam108B inh	pPAFAH inh	PME-1 primary	GSTO1 inh
CC(C)(C)OC(=O)C[C@@H]1C/C=C\C[C@@H](CC(=O)N[C@H](CO)Cc2ccccc2)C(=O)N2CCC[C@H]2COC1=O	.	/	.	/	/
O=C1/C(=C\c2ccco2)SC(=S)N1C1CCCCC1	.	.	32.6	.	.
COc1ccc(-n2cc3c(-c4cccc(Br)c4)nnc(C)c3n2)cc1	.	.	.	.	.
COc1ccc(-n2nnnc2SC(C)C(N)=O)cc1 (centres undefined)	.	.	.	.	.
O=C1c2ccccc2NC(c2ccc(O)c(O)c2)N1c1ccccc1Cl (centres undefined)	.	.	.	.	.
Cc1[nH]n(-c2ccccc2)c(=O)c1C(C[N+](=O)[O-])c1ccc(F)cc1 (centres undefined)	.	.	.	.	59
CC(=O)Nc1ccc(C=NNc2ccc([N+](=O)[O-])cc2S(=O)(=O)Nc2ccccc2C(=O)O)cc1	.	/	26	/	/
CC1(C)CC(=O)C2=C(C1)N(CC1CCCO1)C(=O)C2(O)C(F)(F)F (centres undefined)	.	.	.	.	.
